# Screening results deposited in PubChem BioAssay by Buhrlage Lab, Dana-Farber Cancer Institute and Novartis Institutes for BioMedical Research (Cambridge, Mass).
# USP28 block: inhibitors of human USP28 deubiquitinase. Ubiquitin carboxyl-terminal hydrolase 28 (Homo sapiens), Q96RU2. purified USP28, Ub-rhodamine cleavage fluorescence, 30 min. 3% of 47,000 active. inhibition, % at 25 µM
# USP30 inh: inhibitors of human USP30 deubiquitinase; Ubiquitin carboxyl-terminal hydrolase 30 (Homo sapiens), Q70CQ3; purified USP30, Ub-rhodamine cleavage fluorescence; inhibition, % at 25 µM; 5.3% of 47,000 active; AID 1645860, 2021
# Target sequence (Q70CQ3 whole entry, looked up): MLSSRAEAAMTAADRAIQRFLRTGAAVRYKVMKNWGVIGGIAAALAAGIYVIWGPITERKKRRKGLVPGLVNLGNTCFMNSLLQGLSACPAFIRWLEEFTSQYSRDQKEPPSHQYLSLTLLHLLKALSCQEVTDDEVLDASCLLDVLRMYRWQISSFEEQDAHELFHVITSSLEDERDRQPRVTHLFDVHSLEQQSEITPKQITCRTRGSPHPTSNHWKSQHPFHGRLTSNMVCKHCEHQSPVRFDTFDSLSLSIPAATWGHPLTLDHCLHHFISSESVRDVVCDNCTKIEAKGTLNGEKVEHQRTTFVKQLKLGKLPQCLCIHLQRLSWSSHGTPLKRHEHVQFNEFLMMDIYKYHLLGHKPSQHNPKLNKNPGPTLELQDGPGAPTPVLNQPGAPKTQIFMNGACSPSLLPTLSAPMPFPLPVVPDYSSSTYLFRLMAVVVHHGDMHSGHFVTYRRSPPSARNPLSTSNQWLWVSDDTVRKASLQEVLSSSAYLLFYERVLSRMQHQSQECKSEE
# OTUD3 inh: inhibitors of human OTUD3 deubiquitinase; AID 1645858, 2021; OTU domain-containing protein 3 (Homo sapiens), Q5T2D3; inhibition, % at 25 µM; 0.7% of 47,000 active; purified OTUD3, Ub-rhodamine fluorescence, 2 h
# USP17 inh: inhibitors of human USP17 deubiquitinase | purified USP17, Ub-rhodamine cleavage fluorescence, 3 h | inhibition, % at 50 µM | 6.5% of 47,000 active | AID 1645855, 2021
# * marks the source's active call; other numbers are inactive results; i = inactive; x = no result given. Sampled rows, rich in hits. Any-hit rate of the full collection: about 11%. Rule as the data show it: active = inhibition above about 30%; inactive = the rest.
SMILES,USP28 block,USP30 inh,OTUD3 inh,USP17 inh
CC(=O)Nc1ccc(SC(C)C(=O)N2CCc3ccccc3C2)cc1 (centres undefined),-5,-2,-3,-14
COc1cccc(NC(=O)CSc2nnc(-c3cc4cccc(OC)c4o3)n2C)c1,7,50*,11,60*
Cc1cc(Cl)ccc1Nc1nc(Nc2ccc(F)cc2)nc2c1cnn2C,7,4,1,9
OCCCNc1cc(-c2cccc(C(F)(F)F)c2)nc(-c2ccccn2)n1,-9,-12,-6,-42
N#Cc1ccc(CC(C(=O)Nc2ccc3c(c2)OCO3)C(=O)c2ccccc2)cc1 (centres undefined),15,35*,18,13
COc1ccc(-n2nnc(C(=O)Nc3ccc(F)cc3)c2C)cc1,4,17,12,50*
Cc1c(C(=O)NCCCN2CCCC2=O)oc2ccc3c(c12)C(=O)CC1(CCCC1)O3,-10,-9,-10,-15
COc1ccc(CCC(=O)Nc2ncc(C)s2)cc1OC,54*,0,12,25
O=C(/C=C\c1ccc2c(c1)OCO2)Nc1c2c(nn1-c1ccc(Cl)cc1)CS(=O)(=O)C2,36*,47*,39*,57*
O=C(COC(=O)c1ccc2c(c1)OCO2)Nc1ccc2[nH]c(=O)[nH]c2c1,28,17,24,42*
Cc1ccccc1NC(=O)C(NS(=O)(=O)c1ccc2c(c1)OCCO2)C(C)C (centres undefined),0,7,-10,40*
O=C1CC(C(=O)Nc2ccccc2)n2nc(-c3ccccc3)cc2N1 (centres undefined),12,34*,7,11
Cc1nn(-c2ccccc2)c2c1c(C)c(CCC(=O)Nc1ccccc1)c(=O)n2C,-3,-13,-8,3
COc1ccc(C(=O)CSc2nnc(-c3cc4cccc(OC)c4o3)n2C)cc1OC,0,53*,-4,18
CSc1ncccc1C(=O)OCc1ccc(Cl)c(Cl)c1,44*,25,2,45*
CCOc1ccc(-n2cc(C(=O)Nc3cnc4ccccc4c3)nn2)cc1,-4,-10,-4,43*
Brc1ccc(Nc2nc(-c3ccccn3)nc3ccccc23)cc1,93*,90*,51*,52*
Cc1ccc(C(=O)O)cc1NC(=O)C(Sc1cccc(NC(=O)c2cccc(Cl)c2)c1)c1ccccc1 (centres undefined),47*,91*,29,85*
O=C1CC(=O)Nc2cc(S(=O)(=O)NCc3ccc4c(c3)OCO4)ccc2N1,-1,0,0,-2
CNc1nc(C2CCCCN2S(=O)(=O)c2c(C)noc2C)nc2c1CNCC2 (centres undefined),-7,-56,-10,-8
Cc1ccc(NC(=O)C2=CCN(Cc3ccc(F)cc3)CC2)cc1,-4,-28,-15,-18
CC1(C(=O)Nc2cccc(C(=O)O)c2)Cc2ccccc2C(=O)O1 (centres undefined),-6,-9,-5,-10
Cc1ccc(S(=O)(=O)N2CCc3ccc(NC(=O)Nc4cccc(C)c4)cc32)cc1,24,20,13,5
Cn1c(=O)c2c(-c3ccccc3)n(CCO)cc2n(C)c1=O,-7,0,0,-19
O=C(Cn1cnc(-c2ccccc2)cc1=O)Nc1ccc(Oc2ccccc2)cc1,7,22,14,15
SMILES,USP28 block,USP30 inh,OTUD3 inh,USP17 inh
N#Cc1ccc(NC(=O)COc2ccc(-n3cnnn3)cc2)cc1,21,37*,8,49*
CC(=O)Nc1ccc(-n2cnc(C(=O)NC(C)c3ccccc3)c2)nc1 (centres undefined),10,19,7,64*
O=C(COc1ccc(Cl)cc1Cl)Nc1ccccc1-c1nc2ccccc2[nH]1,10,10,17,84*
CC1(c2cc3ccccc3o2)NC(=O)NC1=O (centres undefined),4,21,8,5
COc1ccc(NS(=O)(=O)c2cccc(NC(=O)CCC(=O)c3ccc(Cl)cc3)c2)cc1,4,-1,-4,9
Cc1ccc2c(c1)c(=O)cc(C(F)(F)F)n2C[C@H]1CCCN1C(=O)C1CCCC1,20,11,0,4
CC(=O)N1Cc2cc(C)ccc2OC2(CCN(CC(=O)Nc3ccccc3Cl)CC2)C1,-19,-11,-18,-15
CCn1c(=O)c2cc(OC)c(OC)cc2n(CC(=O)c2ccc(OC)c(OC)c2)c1=O,5,47*,22,11
CC(OC(=O)c1ccc(N2CCCC2=O)cc1)C(=O)Nc1ccc2c(c1)OCCO2 (centres undefined),6,20,4,43*
Nc1c(-c2nc3ccccc3[nH]2)c2nc3ccccc3nc2n1Cc1cccc(Cl)c1,36*,-14,18,46*
CCOc1ccccc1C(=O)Nc1ccc2c(c1)Sc1ncccc1C(=O)N2C,40*,0,-15,53*
NC(=O)C[C@H](NC(=O)[C@H](Cc1ccccc1)n1c(=O)[nH]c2ccccc2c1=O)C(=O)N1CCC[C@H]1C(=O)O,-13,-14,-8,-30
O=C(NCc1ccc(-c2nc3cnccc3o2)cc1)c1ccccc1Br,14,25,13,68*
O=C(c1cnc(-c2ccccc2)nc1-c1ccccc1)N1CCOCC1,-2,20,-3,-3
COc1ccc(CN2C(=O)N[C@@H](CCC(=O)Nc3cccc(OC)c3)C2=O)cc1,9,4,11,45*
CC(=O)c1cccc(NC(=O)c2ccc3c(c2)CCN3C(=O)C2CC2)c1,23,-17,-6,19
COc1ccccc1C(=O)Oc1ccc(-c2ccc(C#N)cc2)cc1,5,8,5,49*
c1ccc(-c2noc(-c3cc(-c4ccncc4)nc4ccccc34)n2)nc1,22,14,-1,53*
Cc1noc(C)c1S(=O)(=O)Nc1ccc(C(=O)Nc2ccc3c(c2)OCCO3)cc1,85*,0,0,13
Cc1nccn1-c1cc(N2CCN(C)CC2)nc2ccnn12,-155,i,-136,-152
Cc1ccc(S(=O)(=O)Nc2ccc(S(=O)(=O)Nc3ccc(F)cc3)cc2)cc1,13,9,8,6
CN(C)C1CCN(Cc2ccc(N3CCN(C(=O)c4c(F)cccc4C(F)(F)F)CC3)nc2)CC1,0,-7,0,4
Cc1cccc(NC(=O)NCCN2CCc3ccccc3C2)c1,-1,0,-3,-1
Cc1cccc(CNC(=O)C2CCCN(S(=O)(=O)Cc3ccccc3Cl)C2)c1 (centres undefined),0,39*,5,22
CN(C)CCCN(C(=O)CS(=O)(=O)c1ccc(F)cc1)c1nc2ccccc2s1,12,20,9,0
NC(=O)c1ccccc1OCC(=O)N1CCc2ccccc21,51*,76*,-7,62*
Nc1cccc(C(=O)c2ccc(C(=O)O)c(C(=O)O)c2)c1,-3,-61,-7,-16
Cc1nc(-c2cc(C(=O)N3CCN(c4ccncc4)CC3)c3ccccn23)cn1C(C)C,-29,-126,-25,-41
